From PubChem BioAssay (NCATS)
Inconclusive results are not listed. Activity calls are given as the source filed them. Calls follow the shape of the dose curve; as a rule, active = well fitted curve in the direction sought with a large enough effect; inconclusive = small, poorly fitted or top-dose-only effect, or another doubt; inactive = no such curve, though single readings can be large; an effect the other way counts as inactive or inconclusive.

Experiments:
[1] = target: Calcium and integrin-binding protein 1 (Homo sapiens) (UniProt Q99828); assay: Primary qHTS for Identification of Calcium Integrin Binding Protein 1 (CIB1) Competitor (AID 1508620); conditions: CIB1-GST / FITC-alphaIIb peptide fluorescence polarization; series mostly up to 57.7 µM;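 also: GST tagged CIB1 binding a fluorescein labelled alphaIIb integrin peptide tracer; top concentration of the series differs between compounds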
Outline: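 Fluorescence polarization competition: CIB1-GST (1 uM final) preincubated with compound 15 min at room temperature, then FITC-labeled alphaIIb peptide (100 nM final) added for another 15 min. Polarization read at Ex 480/Em 540.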

[2] = Primary qHTS for inhibitors of nuclear receptor binding SET domain protein 2 (NSD2) in an isogenic RCH-ACV NSD2 p.E1099K mutant (9B) (AID 1645876); conditions: RCH-ACV NSD2 E1099K (9B) viability, CellTiter-Glo, 72 h; series mostly up to 44.9 µM; also: nearly all actives have a fitted effect of over 70% in size
[3] = Primary qHTS for inhibitors of nuclear receptor binding SET domain protein 2 (NSD2) in an RCH-ACV wild type WT cells (2C) (AID 1645877); conditions: RCH-ACV (leukaemia line) NSD2 WT (2C) viability, CellTiter-Glo, 72 h; series mostly up to 44.9 µM; also: nearly all actives have a fitted effect of over 70% in size
% is scaled to controls: 0 for no effect and ±100 for the full control effect.

Chain of Calcium and integrin-binding protein 1 (Homo sapiens) (Q99828 whole entry, looked up): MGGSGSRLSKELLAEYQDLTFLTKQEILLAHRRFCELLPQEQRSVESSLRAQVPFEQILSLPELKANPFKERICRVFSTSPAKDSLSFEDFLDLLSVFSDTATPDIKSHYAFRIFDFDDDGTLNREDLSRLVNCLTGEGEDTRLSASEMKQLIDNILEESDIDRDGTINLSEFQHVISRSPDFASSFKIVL

C[C@@H]1CC[C@]2(C(=O)O[C@@H]3O[C@H](CO[C@@H]4O[C@H](CO)[C@@H](O[C@@H]5O[C@@H](C)[C@H](O)[C@@H](O)[C@H]5O)[C@H](O)[C@H]4O)[C@@H](O)[C@H](O)[C@H]3O)CC[C@]3(C)C(=CCC4[C@@]5(C)C[C@@H](O)[C@H](O)[C@@](C)(CO)C5CC[C@]43C)C2[C@H]1C (stereo not given in full)
inactive: Potency [1] | outcome [2] inactive [at 9.23 µM] | outcome [3] inactive [at 9.23 µM]

CC1=C2C[C@@]3(C)[C@@H](CCC[C@@H]3C)C[C@@]2(O)OC1=O
inactive: Potency [1] | Potency [2] | Potency [3]

COC1OC(OC)C(O)(CCC2(C)C(C)CCC3(C)C2CC(O)C(O)C32CO2)C1O (stereo not given)
inactive: Potency [1] | Potency [2] | Potency [3]

COc1cc(C(=O)OCC2=CCC3C(C(=O)O)=COC(O[C@@H]4O[C@H](CO)[C@@H](O)[C@H](O)[C@H]4O)C23)ccc1O (stereo not given in full)
inactive: Potency [1] | Potency [2] | Potency [3]

COC(=O)C1=COC(OC2OC(CO)C(O)C(O)C2O)C2C(C)CC(=O)C12O (stereo not given)
inactive: Potency [1] | Potency [2] | Potency [3]

CC(=O)O[C@H]1[C@H](O[C@H]2CC[C@]34C[C@]35CC[C@]3(C)[C@@H]([C@@]6(C)CC[C@@H](C(C)(C)O)O6)[C@@H](O)C[C@@]3(C)[C@@H]5C[C@H](O[C@@H]3O[C@H](CO)[C@@H](O)[C@H](O)[C@H]3O)[C@H]4C2(C)C)OC[C@@H](OC(C)=O)[C@@H]1O
inactive: Potency [1] | Potency [2] | Potency [3]

C=C1CC[C@]2(C(=O)O[C@@H]3O[C@H](CO)[C@@H](O)[C@H](O)[C@H]3O)CC[C@]3(C)C(=CCC4[C@@]5(C)C[C@H](O)[C@@H](O[C@@H]6O[C@H](C(=O)O)[C@@H](O)[C@H](O)[C@H]6O)[C@](C)(C=O)C5CC[C@]43C)C2C1 (stereo not given in full)
inactive: Potency [1] | activity change, negative = viability loss [2] -1.03% [at 9.23 µM] | activity change, negative = cell killing [3] -2.63% [at 9.23 µM]

CC(C)C1CCC(C(=O)N[C@@H](Cc2ccccc2)C(=O)O)CC1 (stereo not given in full)
inactive: Potency [1] | Potency [2] | Potency [3]

O=C(OCC1OC(Oc2ccc(O)cc2COC(=O)C2(O)C(O)CCC(=O)C2OC(=O)C2C=CCC2)C(OC(=O)C2C=CCC2)C(O)C1O)C1C=CCC1 (stereo not given)
inactive: Potency [1] | Potency [2] | Potency [3]

CC(C)CC(c1c(O)c(C=O)c(O)c(C=O)c1O)C1CCC(C)(O)C2CC(C(C)(C)O)CCC12C (stereo not given)
inactive: Potency [1] | Potency [2] | Potency [3]
